# Values joined by “and” are separate entries in the source; they are usually repeats but may differ in a detail not shown here. Equal values may be shown once. Among all 6,400 compounds or so, about 610 (9.5%) were called active. Rule as the data show it: active = activity change below about -70%; inconclusive = no clear call, values can overlap the other calls; inactive = above that. What follows is part of a selection rich in actives, with near analogues and random picks from the rest.
# Assay: T. gondii ME49Luc in HeLa cells, luciferase assay, 72 h, no IFN-y (AID 1259421)
# Settings: stronger effect = lower value, concentration not given here
row,SMILES,"activity change, negative = inhibition"
1,FC(F)(F)c1cccc(C2=CCN(CCc3ccc4ccccc4c3)CC2)c1,10.1% (inactive) and 11.9% (inactive)
2,CN1C2C[C@H](OC(=O)[C@H](CO)c3ccccc3)C[C@@H]1[C@@H](O)C2,6.31% (inactive)
3,c1ccc2c(c1)sc1ccccc12,-5.87% (inactive)
4,CN1[C@@H]2CC[C@H]1CC(OC1c3ccccc3CCc3ccccc31)C2 (stereo not given in full),15.8% (inactive)
5,CCCC(C)(COC(N)=O)COC(N)=O,8.01% (inactive)
6,CN(C)[C@@H]1C(=O)C(C(N)=O)C(=O)[C@@]2(O)C(=O)C3C(=O)c4c(O)cccc4[C@@](C)(O)C3[C@H](O)C12 (stereo not given in full),-0.0524% (inactive)
7,CN1CCC2=C(C1)c1ccccc1Cc1ccccc12,3.96% (inactive)
8,Cc1cc(C)cc(C(=O)OC2CC3CCC(C2)N3C)c1 (stereo not given),-12.3% (inactive) and -9.52% (inactive)
9,CCNC(=O)[C@H]1O[C@@H](n2cnc3c(N)ncnc32)[C@H](O)[C@@H]1O,-4.22% (inactive)
10,CC(C)=CC1C(C(=O)OCc2coc(Cc3ccccc3)c2)C1(C)C (stereo not given),19.4% (inactive)
11,C[C@@H]1O[C@@H](O[C@@H]2C=C3CCC4C(CC[C@]5(C)[C@@H](c6ccc(=O)oc6)CC[C@]45O)[C@@]3(C)CC2)C(O)C(O)[C@H]1O (stereo not given in full),-85.7% (active)
12,CC(=O)[C@H]1CC[C@H]2[C@@H]3CC[C@H]4C[C@H](O)CC[C@]4(C)[C@H]3CC[C@]12C,2.36% (inactive)
13,C[C@H](Cc1ccc(OCC(=O)O)cc1)NC[C@H](O)c1cccc(Cl)c1,4.02% (inactive) and 20.9% (inactive)
14,c1ccc(C2CNCc3ccccc32)cc1 (stereo not given),5.48% (inactive)
15,COC(=O)/C=C/C(=O)N[C@@H]1CC[C@@]2(O)[C@H]3Cc4ccc(O)c5c4[C@@]2(CCN3CC2CC2)[C@H]1O5,16.5% (inactive)
16,Nc1ccc([As](=O)(O)O)cc1,2.94% (inactive)
17,Oc1ccc2c3c1O[C@H]1c4[nH]c5ccccc5c4C[C@@]4(O)C(C2)N(CC2CC2)CC[C@]314,10.7% (inactive)
18,O=C1/C(=C/c2ccccc2)C[C@@]2(O)C3Cc4ccc(O)c5c4[C@@]2(CCN3CC2CC2)[C@H]1O5,1.86% (inactive)

row,SMILES,"activity change, negative = inhibition"
1,NC(=O)C[S@@](=O)C(c1ccccc1)c1ccccc1,3.02% (inactive)
2,O=C(CS(=O)C(c1ccccc1)c1ccccc1)NO (stereo not given),2.69% (inactive)
3,NC(=O)c1cn(C2OC(CO)[C@H](O)[C@@H]2O)c2ncnc(N)c12 (stereo not given in full),-91.9% (active)
4,c1cncc(C2CCCCN2)c1 (stereo not given),9.05% (inactive) and -25.4% (inactive)
5,C[C@]12CCC3C(CC[C@H]4CC(=O)CC[C@]34C)C1CCC2=O (stereo not given in full),1.73% (inactive)
6,COc1cccc2c1C(=O)c1c(O)c3c(c(O)c1C2=O)C[C@@](O)(C(=O)CO)C[C@@H]3O[C@H]1C[C@H](N2CCO[C@H](OC)C2)[C@H](O)[C@H](C)O1,-77.1% (active)
7,O=C(O)CCCOc1ccc(Cl)cc1Cl,9.07% (inactive)
8,CC1(C)CC(O)CC(C)(C)N1O,8.37% (inactive) and 5.38% (inactive) and 2.68% (inactive)
9,COc1ccc(C[C@H]2NC[C@H](O)[C@H]2OC(C)=O)cc1,-80.3% (active) and -86.5% (active)
10,CCN1CCN(C(=O)Cc2ccc(Nc3ncc(F)c(Nc4ccc(C(=O)Nc5ccccc5Cl)cc4)n3)cc2)CC1,-83.3% (active)
11,Fc1cc(F)c2c(c1)[C@H]1C=CC[C@H]1C(c1cccnc1)N2 (stereo not given in full),-75.5% (active)
12,CNC(=O)Oc1ccccc1OC(C)C,12.8% (inactive)
13,CN=C(NS(=O)(=O)c1ccc(Cl)cc1)N1C[C@H](c2ccccc2)C(c2ccc(Cl)cc2)=N1,38.2% (inactive)
14,O=C1CCC2(O)C3Cc4ccc(O)c5c4C2(CCN3CC2CC2)C1O5 (stereo not given),10.3% (inactive)
15,C[C@]12CCC(=O)C(=O)C1CC[C@@H]1[C@@H]2CC[C@]2(C)C(=O)CC[C@@H]12 (stereo not given in full),1.31% (inactive)
16,C=CC[C@@]1(O)CC[C@H]2[C@@H]3CCC4=CC(=O)CCC4=C3C=C[C@@]21C,9.86% (inactive)
17,O=c1ccc2cc(O[C@@H]3O[C@H](CO)[C@@H](O)[C@H](O)[C@@H]3O)c(O)cc2o1,-0.686% (inactive)
